Compounds without any hit were thinned out: in the full panel of roughly 83,000, 20% have a hit.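 Activity criterion: percent growth below 10, measured after cells in 96-well plates were exposed to a single compound concentration for 48 hours.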 Unmarked numbers belong to inactive results. Calls of active or inactive are those of the source.
system: HCT-15 colon; experiment: NCI-60 one-dose screen, 48 h (100 = growth as untreated, 0 = no growth, -100 = all killed); settings: 10 µM

Row | Structure (SMILES) | growth
1 | CCOS(=O)(=O)c1c(C(C)C)cc(C(C)C)cc1C(C)C | 97.2%
2 | CC(C)CCN(CCC(C)C)CC(=O)Nc1ccc(S(=O)(=O)c2ccc(NC(=O)CN(CCC(C)C)CCC(C)C)cc2)cc1 | 10.4%
3 | O=C(N/N=C/c1cc([N+](=O)[O-])ccc1O)c1cccc2ccccc12 | 22.5%
4 | COc1cc(Cc2cc(-c3ccccc3)n[nH]c2=O)cc(OC)c1OC | 34.5%
5 | C1CN(CC2CCC(CN3CCOCC3)O2)CCO1 (stereo not given) | 101%
6 | Cc1cc(=O)n2nnc3cc(Cl)c(Cl)cc3n12 | 103%
7 | CC(=O)N[C@H](C(=O)N[C@@H](CCCNC(=N)N)C(=O)N[C@@H](CCCCN)C(=O)N[C@@H](CCCNC(=N)N)C(=O)N[C@]1(C)CCCCCC/C=C\CCC[C@@](C)(C(=O)N[C@@H](CCCNC(=N)N)C(=O)N[C@@H](CCC(=O)O)C(=O)N[C@@H](CC(C)C)C(=O)N[C@H](C(=O)N[C@@H](CCC(=O)O)C(N)=O)C(C)C)NC(=O)[C@H](CCC(N)=O)NC(=O)[C@H](CC(C)C)NC(=O)[C@H](CC(C)C)NC(=O)[C@H](CCCNC(=N)N)NC(=O)[C@H](CCCNC(=N)N)NC(=O)[C@H](CC(C)C)NC1=O)C(C)C | -10.8% (active)
8 | Cc1ccc(/C=C2/C(=O)N(C)c3ccc(S(=O)(=O)Nc4ccc(C(C)(C)C)cc4)cc32)s1 | 83.8%
9 | CC(=O)[C@H]1CC[C@]2(C)[C@@H]1CC[C@@H]1[C@@]3(C)CC(CCC#N)(CCC#N)C(=O)C(C)(C)[C@@H]3CC[C@]12C | 100%
10 | O=C(CCn1cnc2c(cc(-c3ccccc3)n2-c2ccccc2)c1=O)Nc1ccc(F)cc1 | 81.4%
11 | Cc1c(Cl)cccc1NC(=O)CN1CCOCC1 | 99%
12 | CC(C)(C)OC(=O)CN1CCc2c(sc3ncnc(N/N=C/c4cccc5ccccc45)c23)C1 | 16.7%
13 | CCn1c(SCc2ccc(C)cc2)nnc1-c1nn(-c2ccc(Cl)cc2Cl)c(-c2ccc(Cl)cc2)c1C | 11.6%
14 | O=C(Nc1nc(-c2ccccc2)nc2c1sc(=S)n2-c1ccccc1)C(F)(F)F | 88.4%
15 | Cc1c[nH]c(=O)n(Cc2nnc(CCC(=O)c3nc4ccccc4[nH]3)o2)c1=O | 65.3%
16 | CCCCN(CCCC)C(=O)[C@H](CC)[C@@H]1CC[C@@H](C)[C@@H]([C@H](C)[C@@H](O)[C@@H](C)C(=O)[C@H](CC)C2O[C@]3(C=CC(=O)[C@]4(CC[C@@](C)([C@H]5CC[C@](O)(CC)[C@H](C)O5)O4)O3)[C@H](C)C[C@@H]2C)O1 (stereo not given in full) | 54%
17 | CCN(CC)CCOc1cccc2c1C(=O)c1ccccc1C2=O | 94.6%
18 | COc1cc(OC)c2c(=O)c(O)c(-c3ccccc3)oc2c1 | 51.7%
19 | COc1ccc(-c2cc(-c3ccccc3)nc(SCCCC(=O)NO)n2)cc1 | 10.8%
20 | COc1cc(-c2nn(-c3ccc(NC(=O)NCCNS(=O)(=O)c4ccc(F)cc4)cc3)cc2-c2ccncc2)ccc1Cl | 47.7%

Row | Structure (SMILES) | growth
21 | Cc1[nH]c2ccccc2c1/C=N/Nc1ncnc2sc3c(c12)CCN(CC(=O)OC(C)(C)C)C3 | 30.1%
22 | O=C1CSC(=S)N1/N=C/c1ccc(Cl)s1 | 97.9%
23 | O=C(CC(CC(=O)c1ccccc1)c1ccccc1O)c1ccccc1 | 96.5%
24 | CCOC(=O)c1cc(C(=O)c2cc(OC)cc(OC)c2)n2nc(C)ccc12 | 32.2%
25 | CCCc1cn(CC(=O)Nc2nc3ccccc3s2)nn1 | 108%
26 | CC(CN(C)C)Oc1ccc(OC(C)CN(C)C)c2c1C(=O)c1ccccc1C2=O (stereo not given) | 88.2%
27 | COc1cc(-c2nn(-c3cccc(NC(=O)NCCNC(=O)c4cccc(C(F)(F)F)c4)c3)cc2-c2ccncc2)ccc1Cl | 53.2%
28 | Cc1ccc(NCCNCC(C)(C)O)c2c(=O)c3ccc(Cl)cc3sc12 | -7.39% (active)
29 | CNS(=O)(=O)Oc1ccc(-c2sc3cc(OS(=O)(=O)NC)ccc3c2C(=O)c2ccc(OCCN3CCCCC3)cc2)cc1 | 35.2%
30 | CN(C)CCOc1ccccc1NC1=C(Cl)C(=O)C(Nc2ccccc2OCCN(C)C)=C(Cl)C1=O | 79.7%
31 | COc1cc(-c2nn(-c3cccc(NC(=O)CCNc4ccc(N5CCOCC5)cc4)c3)cc2-c2ccncc2)ccc1Cl | 14.2%
32 | C=CCSC(CC)(CC)C(=O)NC | 101%
33 | Cc1c(Cl)cccc1NC(=O)CCCl | 110%
34 | CC(=O)C1N=NCC1c1ccccc1 (stereo not given) | 96.9%
35 | CCN(CC)CCOc1cccc2c1C(=O)c1cccc(OCCN(CC)CC)c1C2=O | 57%
36 | CC(C)(C)OC(=O)CN1CCc2c(sc3ncnc(N/N=C/c4ccccc4Br)c23)C1 | 37%
37 | N#CCc1csc(Cc2ccccc2)n1 | 109%
38 | Clc1ccc(C2=NN=C3C(Cc4ccccc4)=Nc4ccccc4N3C2)cc1 | 68.6%
39 | CCN(CC)CC(=O)N(CC)c1ccc(C)c(Cl)c1 | 101%
40 | COc1cc(-c2csc(NC(=O)Nc3ccc(Cl)c(C(F)(F)F)c3)n2)cc(OC)c1OC | 10.5%
